Test results taken from PubChem BioAssay AID624141 (Broad Institute, 2012).
About 260 (1.5%) of roughly 17,000 compounds were called active. The sample holds actives, similar compounds and a random draw of the others, so the mix is not that of the screen.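 Rule for the calls: active = spot fluorescence over background with P-value below 7% in all four replicate spots, showing protein binding; inactive = the rest.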

Molecular target: Myc proto-oncogene protein (Homo sapiens) (UniProt P01106)
Assay: small molecules binding His-tagged c-Myc – biochemical, small molecule microarray, anti-His fluorescence, primary screen (AID 624141)

Chain of Myc proto-oncogene protein (Homo sapiens) (P01106 whole entry, looked up): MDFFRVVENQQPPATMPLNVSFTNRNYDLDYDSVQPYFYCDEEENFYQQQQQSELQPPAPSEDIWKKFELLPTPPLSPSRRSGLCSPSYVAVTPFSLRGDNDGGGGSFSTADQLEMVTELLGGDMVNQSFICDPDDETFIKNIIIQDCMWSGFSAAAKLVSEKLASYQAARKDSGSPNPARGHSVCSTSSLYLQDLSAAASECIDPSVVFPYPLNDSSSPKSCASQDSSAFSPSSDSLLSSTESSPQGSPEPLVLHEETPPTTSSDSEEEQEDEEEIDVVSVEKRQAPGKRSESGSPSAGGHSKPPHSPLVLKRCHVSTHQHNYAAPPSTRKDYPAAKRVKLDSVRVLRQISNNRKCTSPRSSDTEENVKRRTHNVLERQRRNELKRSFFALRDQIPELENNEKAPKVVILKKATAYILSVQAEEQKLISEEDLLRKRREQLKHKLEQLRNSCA

| Structure (SMILES) | outcome |
| --- | --- |
| COc1ccc(S(=O)(=O)Nc2cccc3c2O[C@H](CN(C)Cc2ccc4c(c2)OCO4)[C@H](C)CN([C@@H](C)CO)C3=O)cc1 | inactive |
| C[C@H](CO)N1C[C@H](C)[C@@H](CN(C)S(=O)(=O)c2ccc(Oc3ccccc3)cc2)OCc2cn(nn2)CCCC1=O | inactive |
| c1ccc2[nH]c(NCCN3CCOCC3)nc2c1 | inactive |
| CCCCc1nn(-c2ccccc2C(F)(F)F)c(=O)n1Cc1ccc(-c2ccccc2S(=O)(=O)NC(=O)c2sccc2C)cc1 | active |
| CN(C)c1nc(SCCO)nc(N(C)C)n1 | inactive |
| C[C@H]1CCCCO[C@H](CN(C)C(=O)CCC(F)(F)F)[C@@H](C)CN([C@@H](C)CO)C(=O)c2cc(NC(=O)Nc3ccc4c(c3)OCO4)ccc2O1 | inactive |
| C[C@H](CO)N1C[C@H](C)[C@H](CN(C)Cc2ccc(C(=O)O)cc2)Oc2ccc(NC(=O)NC3CCCCC3)cc2C1=O | inactive |
| C[C@@H]1CN([C@H](C)CO)C(=O)CCCn2cc(nn2)CO[C@@H]1CN(C)C(=O)Nc1ccc(-c2cccs2)cc1 | inactive |
| Cc1noc(C)c1NC(=O)Nc1ccc2c(c1)CC(=O)N([C@@H](C)CO)C[C@@H](C)[C@@H](CN(C)C(=O)NC(C)C)O2 | inactive |
| C[C@H](CO)N1C[C@H](C)[C@@H](CN(C)S(=O)(=O)c2cn(C)cn2)OCCCC[C@H](C)Oc2ccc(NC(=O)Cc3ccccc3)cc2C1=O | inactive |
| Cn1nnc(NC(=O)COc2ccc(Cl)cc2Cl)n1 | inactive |
| C[C@H](CO)N1C[C@H](C)[C@@H](CN(C)C(=O)NC2CCCCC2)Oc2c(NC(=O)Nc3ccc(F)cc3)cccc2C1=O | inactive |
| O=C1O[C@@H](c2ccccc2)[C@@H](c2ccccc2)N2[C@@H](c3ccc(O)cc3)[C@]3(C(=O)Nc4ccccc43)[C@@H](C(=O)O)[C@H]12 | inactive |
| Cc1noc(C)c1S(=O)(=O)Nc1ccc2c(c1)C(=O)N([C@H](C)CO)C[C@@H](C)[C@@H](CN(C)Cc1ccccc1)OCCCC[C@@H](C)O2 | inactive |
| C[C@@H]1CCCCO[C@@H](CN(C)Cc2ccncc2)[C@@H](C)CN([C@@H](C)CO)C(=O)c2cc(N(C)C)ccc2O1 | inactive |
| CC(C)NC(=O)N(C)C[C@@H]1OCCCC[C@@H](C)Oc2ccc(NC(=O)Nc3ccccc3)cc2C(=O)N([C@H](C)CO)C[C@@H]1C | inactive |
| C[C@@H]1CN([C@@H](C)CO)C(=O)c2cc(NC(=O)Nc3cccc4ccccc34)ccc2O[C@@H]1CN(C)Cc1ccc(-c2ccccc2)cc1 | inactive |

| Structure (SMILES) | outcome |
| --- | --- |
| C[C@H]1CN([C@@H](C)CO)C(=O)c2cccc(NC(=O)c3cnccn3)c2O[C@H]1CN(C)C(=O)Nc1ccccc1 | inactive |
| COc1ccc(S(=O)(=O)N(C)C[C@@H]2Oc3ccc(NC(=O)Nc4cccc5ccccc45)cc3C(=O)N([C@H](C)CO)C[C@H]2C)cc1 | inactive |
| C[C@@H]1CCCCO[C@H](CN(C)Cc2ccncc2)[C@@H](C)CN([C@H](C)CO)C(=O)c2cc(NS(C)(=O)=O)ccc2O1 | inactive |
| C[C@H]1CN([C@@H](C)CO)C(=O)c2cc(NS(=O)(=O)c3ccccc3)ccc2O[C@@H]1CN(C)C(=O)NC1CCCCC1 | inactive |
| Cc1noc(C)c1NC(=O)N(C)C[C@@H]1Oc2ccc(NC(=O)C3CC3)cc2C(=O)N([C@H](C)CO)C[C@@H]1C | inactive |
| C/C=C(\C)C(=O)OC(/C=C/C(O)C(C)O)C1C=CC(=O)O1 (stereo not drawn) | inactive |
| C[C@H](CO)N1C[C@H](C)[C@@H](CN(C)C(=O)Nc2cccc3ccccc23)OCCCC[C@H](C)Oc2ccc(N(C)C)cc2C1=O | active |
| O=C(NCc1ccccc1)C1=C[C@H](C2CC2)C[C@H](OCc2ccc(CO)cc2)O1 | inactive |
| Cc1cc(OCC(=O)Nc2ccccc2C(N)=O)cc(C)c1Br | inactive |
| COc1cc(/C=C/C(=O)NCCc2ccc(O)cc2)ccc1O | inactive |
| C[C@@H]1CN([C@H](C)CO)C(=O)Cc2cc(NC(=O)CCN3CCOCC3)ccc2O[C@H]1CN(C)C | inactive |
| OC[C@@]1(O)CO[C@H](OC[C@H]2O[C@@H](OC(CCCCc3ccc(O)cc3)CCc3ccc(O)cc3)[C@H](O[C@H]3OC[C@](O)(CO)[C@H]3O)[C@@H](O)[C@@H]2O)[C@@H]1O (stereo partly drawn) | inactive |
| C[C@@H]1CN([C@H](C)CO)C(=O)Cc2cc(NC(=O)C3CC3)ccc2O[C@H]1CN(C)Cc1ccc2c(c1)OCO2 | inactive |
| COC(=O)C1=CO[C@@H](O[C@@H]2O[C@H](CO)[C@@H](O)[C@H](O)[C@H]2O)[C@@H]2[C@@H](C)[C@@H](OC(=O)C3=CO[C@@H](O[C@@H]4O[C@H](CO)[C@@H](O)[C@H](O)[C@H]4O)[C@@H]4[C@@H](C)[C@@H](OC(C)=O)C[C@H]34)C[C@H]12 | inactive |
| CCn1c(SCC(=O)Nc2sc3c(c2C#N)CCCC3)nnc1-c1ccccc1O | inactive |
| CNC[C@@H]1OCCCC[C@H](C)Oc2ccc(NC(=O)Nc3ccccc3)cc2C(=O)N([C@H](C)CO)C[C@H]1C | inactive |
